# Nrf2 ARE act = qHTS of Nrf2 Activators. Potency, µM (highest dose often 46.1 µM), for inactives: top-dose activation, actives largely listed as activators. AREc32 ARE-luciferase reporter (MCF7-derived line), luminescence, 24 h. AID 624171, 2012. 0.31% of 410,000 active; also: potency is read from the fitted curve at half-maximal effect; % of control where 0% means no effect; nearly all actives have a fitted effect of over 65% in size
#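 AREc32_Fluc, 1000 cells/well, OPTI-MEM + 5% FBS, o/n 37 deg C 5% CO2; 23 nL cpd by pin tool, 24 hr; Steady-Glo 30 min RT, luminescence.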
# IL-2 act = qHTS of IL-2 Activators; activation, % (series mostly up to about 46 µM); IL-2 activation reporter assay, cell-based qHTS; stimulated with anti-CD3/CD4/CD28 beads; in transgenic mouse T cells; 0.065% of 360,000 active; in the data active = activation above about 50%; inconclusive = mostly about 30% to 49%; also: 0% is about no effect
#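 Quantitative HTS in unstimulated transgenic mouse T cells, with memory T cells as non-tolerant control and PMA/ionomycin as tolerance-bypass control. Compound pretreatment lasted 60 minutes before 18 h bead stimulation; EGFP/DsRed fluorescence read.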
# A549 viability = Nrf2 qHTS screen for inhibitors: counterscreen for cytotoxicity; A549 ARE-Fluc cells, CellTiter-Fluor viability, 18-24 h; Potency, µM (doses to about 46 µM), inactives show at the highest dose activity change, negative = cytotoxicity, most hits filed as inhibitors; 0.16% of 390,000 active; AID 504648, 2011; also: potency is read from the fitted curve at half-maximal effect; % is scaled to controls: 0 for no effect and ±100 for the full control effect
#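 Cytotoxicity counterscreen: CellTiter-Fluor fluorescence was measured in A549 ARE_Fluc cells after 18-24 h of compound exposure in a concentration series. The subsequent BugLite luminescent read reports ARE-luciferase activity.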
# Nrf2 inh = Nrf2 qHTS screen for inhibitors | A549 ARE-Fluc reporter, luciferase luminescence, 18-24 h | Potency, µM (series often up to 46 µM), inactives show at the highest dose activity change, negative = inhibition, most hits filed as inhibitors | 2.1% of 360,000 active | AID 504444, 2011; also: potency is read from the fitted curve at half-maximal effect; % is scaled to controls: 0 for no effect and ±100 for the full control effect; nearly all actives have a fitted effect of over 60% in size
#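 In this cell-based qHTS, ARE-driven firefly luciferase in A549 cells reports Nrf2 activity; the luminescent signal after BugLite lysis is the measured value, with a prior CellTiter-Fluor read for cell health.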
# * hit, by the source's call; u = inconclusive; x = no result shown. An excerpt weighted towards active compounds, which were near 2.3% of everything screened. Unless noted, calls follow the shape of the dose curve; as a rule, active = well fitted curve in the direction sought with a large enough effect; inconclusive = small, poorly fitted or top-dose-only effect, or another doubt; inactive = no such curve, though single readings can be large; an effect the other way counts as inactive or inconclusive.
SMILES,Nrf2 ARE act,IL-2 act,A549 viability,Nrf2 inh
Cc1ccc(C)c(N2CCN(c3ncnc4onc(C)c34)CC2)c1,-1%,x,-17%,13µM*
CN(C)C(=O)O/N=C(\N)COc1ccc(C(C)(C)C)cc1,-4%,-1,21µM*,u
Oc1ccccc1-[n+]1c(-c2ccccc2)cc(-c2ccccc2)cc1-c1ccccc1,5%,0,-7%,-1%
COc1ccc2[nH]c3c(c2c1)CCN1C(=O)C(CC(=O)NCc2cccc(C(F)(F)F)c2)C[C@H](C(=O)N2CCCCC2)[C@@]31C (some centres not stated),0%,-1,-23%,u
CCOC(=O)CCCc1cc[c]([Sb](=[O])([OH])[OH])cc1,x,x,-2%,0%
Cc1ccc(C)c(CN2C(=O)c3ccccc3S(=O)(=O)c3ccc(C(=O)N4CCCCCC4)cc32)c1,5%,x,-28%,21µM*
CCCCOc1ccc(Cn2c(=O)oc3ccccc32)cc1,-1%,-1,14%,u
CC1=CC2OC3CC4OC(=O)C=CC=CC(=O)OCCC(C)C(O)C(=O)OCC2(CC1)C4(C)C31CO1 (configuration not stated),-2%,-5,x,0.0046µM*
O=C(CSc1nnc(NC(=O)c2cc(Br)ccc2Cl)s1)NCC1CCCO1 (configuration not stated),u,0,-10%,-7%
CCCCCn1c(=O)c(C(=O)Nc2cc(C)ccn2)c(O)c2ccccc21,0%,1,-1%,3%
COc1ccc(-[n+]2c(-c3ccccc3)cc(-c3ccc(C)cc3)cc2-c2ccccc2)cc1,0%,-1,u,21µM*
Cc1ccccc1-[n+]1c(-c2ccccc2)cc(-c2ccccc2)cc1-c1ccccc1,-1%,-1,u,12µM*
COc1ccc(C(=O)NCc2cc3ccccc3n2C)cc1,4%,0,-2%,u
COC(=O)C1=C(c2ccc(F)cc2OCc2ccccc2)C[C@@H]2CC[C@H]1N2C(=O)NCc1ccc(C)cc1,0%,-1,u,15µM*
O=C(Nc1ccc(OC(F)(F)F)cc1)C1CCN(S(=O)(=O)c2cccs2)CC1,5%,x,-11%,u
O=C1NC(=O)N(Cc2ccccc2)C(=O)/C1=C\C=C\c1ccco1,u,0,u,26µM*
CC(=O)O[C@H]1[C@H]2O[C@]23[C@@H]2CC[C@]4(O)C[C@@H](O)CC[C@]4(C)C2CC[C@]3(C)[C@H]1c1ccc(=O)oc1 (some centres not stated),-5%,0,u,0.058µM*
OCc1cccc[n+]1CCc1ccccc1,0%,-1,-2%,7.3µM*
CC(C)Cn1c(O)c(N=NC(=O)c2cccc(S(=O)(=O)N3CCCCC3)c2)c2ccccc21,2%,1,u,21µM*
Cc1ccc(CN2C(=O)c3ccccc3Sc3ccc(C(=O)N4CCC5(CC4)OCCO5)cc32)cc1,-1%,x,-11%,x
CC(C)(C)n1ncc2c(=O)n(Cc3cccc(Cn4cnc5c(cnn5C(C)(C)C)c4=O)c3F)cnc21,3%,0,u,5.2µM*
COc1cc(-c2nc3ccc(Cl)cn3c2Nc2ccc3c(c2)OCCO3)ccc1O,20%,x,-18%,u
O=C(Nc1ccc(F)cc1F)c1cccn(Cc2ccccc2)c1=O,3%,0,-11%,u
O=C(CN1CCN(c2ncc(C(F)(F)F)cc2Cl)CC1)N1CCN(c2ncc(C(F)(F)F)cc2Cl)CC1,0%,-4,u,11µM*
Cc1nn(C(C)(C)C)c(C)c1/C=N/OC(=O)Nc1ccc(Cl)c(Cl)c1,-2%,-1,7%,1.8µM*
SMILES,Nrf2 ARE act,IL-2 act,A549 viability,Nrf2 inh
C[C@]12CC[C@H](O)C[C@@H]1CC[C@@H]1[C@@H]2CC[C@]2(C)C(=O)CC[C@@H]12,-1%,0,9%,-5%
C/C(CC(c1ccccc1)c1c(O)c2ccccc2oc1=O)=N\Nc1ccc([N+](=O)[O-])cc1[N+](=O)[O-] (configuration not stated),15%,0,u,23µM*
COC(=O)C1=C(c2ccccc2OCc2ccccc2)C[C@@H]2CC[C@H]1N2C(=O)NCc1ccc(F)cc1,-1%,-3,u,23µM*
c1ccc(N2CCN(c3ncnc4c3nc3n4CCCC3)CC2)cc1,0%,x,-13%,23µM*
COc1ccc(NC(=O)CCCn2c(=O)oc3ccccc32)cc1Cl,1%,1,0%,u
CC1(C)c2[nH]c3ccccc3c2C[C@@H]2C(=O)N(Cc3ccccc3F)C(=O)N21,6%,0,8%,0%
COC(=O)C1=C(c2ccc(F)cc2OCc2ccccc2)C[C@@H]2CC[C@H]1N2C(=O)NCCCc1ccccc1,-1%,-4,-17%,16µM*
C=C1C(=O)O[C@H]2[C@H]1[C@H](OC(=O)CC(=O)O[C@@H]1C[C@@H](C)[C@@H]3C=CC(=O)[C@@]3(C)[C@H]3OC(=O)C(=C)[C@H]13)C[C@@H](C)[C@H]1C=CC(=O)[C@]12C,u,0,-6%,9%
O=C(CN1CCN(S(=O)(=O)c2cc(Br)ccc2Br)CC1)NCc1ccccc1Cl,3%,-4,-15%,u
Cc1ccc(C)c(N2CCN(C(=O)C3CCCN(S(=O)(=O)c4cccc5nsnc45)C3)CC2)c1 (configuration not stated),0%,x,-7%,16µM*
Cc1ccc(NC(=O)c2cc(S(=O)(=O)N3CCOCC3)c(Cl)cc2Cl)cc1,4%,x,1%,u
CCN(CC)c1ccc(/C=N/c2sc3c(c2C#N)C2CCN3CC2)c(O)c1,2%,53*,-8%,11%
O=C(N/N=C\c1ccc(COc2ccc([N+](=O)[O-])cc2)o1)c1cccc(Cl)c1,2%,-2,-13%,u
COc1ccc(Cc2nccc3cc(OC)c(OC)cc23)cc1OC,7%,0,2%,15µM*
COc1cccc(-n2cnc3sc(-c4ccccc4)cc3c2=O)c1,0%,-1,2%,u
CCc1nn2c(=O)c(C)c(N3CCNCC3)nc2s1,x,x,-11%,-3%
Cc1ccc(NC(=O)COc2ccc(-c3nn(C)c(=O)c4ccccc34)cc2)cc1,0%,x,-6%,u
CNc1ccc2nc3ccccc3[n+](C)c2c1,0%,-6,7.3µM*,6.5µM*
COc1cccc(OC)c1-c1nn2c(-c3n[nH]c4c3CCC4)nnc2s1,x,x,-8%,u
Cn1c(-c2ccccc2)c(P(=S)(c2ccccc2)c2ccccc2)c2ccccc21,x,x,-1%,13%
COc1ccc(CCNC(=O)N2c3ccccc3Sc3ccccc32)cc1,0%,-3,u,16µM*
CC(C)CCOP(=O)(c1ccc(N(C)C)cc1)C(O)c1ccc(Cl)cc1Cl (configuration not stated),0%,-1,u,u
COc1cc([C@@H]2c3cc4c(c(O)c3C[C@H]3COC(=O)[C@@H]32)OCO4)cc(OC)c1OC,x,x,-4%,u
C=C1C(=O)[C@@]23C[C@H]4[C@@H]5[C@@]6(C)CCC[C@@]57[C@@H]2[C@@H](O)[C@@H]1C[C@H]3[C@H]7N4C6,-3%,-1,13µM*,23µM*

# Compound activity from PubChem.
